This assay addresses T1, Aspartate--tRNA(Asp/Asn) ligase (Mycobacterium tuberculosis (strain ATCC 25618 / H37Rv)) (UniProt P9WFW3).
T1 sequence (whole entry): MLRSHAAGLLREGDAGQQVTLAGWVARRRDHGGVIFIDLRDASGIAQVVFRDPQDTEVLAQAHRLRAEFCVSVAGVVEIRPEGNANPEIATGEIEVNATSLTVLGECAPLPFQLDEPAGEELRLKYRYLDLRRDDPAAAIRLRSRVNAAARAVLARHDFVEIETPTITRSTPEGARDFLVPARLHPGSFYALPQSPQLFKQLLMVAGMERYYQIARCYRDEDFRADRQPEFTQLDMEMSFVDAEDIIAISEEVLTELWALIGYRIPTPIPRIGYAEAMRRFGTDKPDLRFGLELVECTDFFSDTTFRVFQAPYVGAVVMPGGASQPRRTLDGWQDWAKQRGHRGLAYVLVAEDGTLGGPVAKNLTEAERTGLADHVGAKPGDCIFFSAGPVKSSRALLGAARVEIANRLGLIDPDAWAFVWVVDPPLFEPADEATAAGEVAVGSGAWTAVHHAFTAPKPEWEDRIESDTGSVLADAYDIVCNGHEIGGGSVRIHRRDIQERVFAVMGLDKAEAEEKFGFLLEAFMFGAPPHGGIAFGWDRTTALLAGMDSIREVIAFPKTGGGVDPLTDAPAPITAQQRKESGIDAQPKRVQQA
Kind of assay: Assay for Asp RNA synthetase-1 from Mycobacterium tuberculosis. Also noted: scale not given: in the data most compounds retested in dose-response had high values. It counts as functional. The settings on record: 30 µM.
With `CC(CNC(=O)c1ccccc1Oc1cccnc1)N(C)C` (centres undefined), the Percent Effect is -2.89%. Turning to `O=C(CCCOc1ccc(F)cc1)N1CCCC(n2cccn2)C1` (centres undefined), the Percent Effect was -0.115%. As for `N#Cc1ccc(CNCC(C(=O)N2CCOCC2)c2ccccc2)cc1` (centres undefined), the Percent Effect came to 24.2%. With `COCCn1ccc(=O)c(OCC(=O)Nc2ccccc2)c1C`, the Percent Effect is -0.61%. Turning to `CC(=O)Nc1nc(C2CCN(C(=O)c3cccnc3)CC2)cs1`, the Percent Effect was -8.57%. For the molecule `COCCN1C(=O)CC(N2CCN(c3ccc(F)cc3)CC2)C1=O` (centres undefined), the Percent Effect was 1.23%. For the molecule `CCOc1ncccc1NC(=O)c1cc(C)c(C)s1`, the Percent Effect is -2.03%. As to `CCc1nc(COc2ccc(OCc3cnn(C)c3)cc2)no1`, the Percent Effect worked out at 0.524%. In the case of `COCCc1noc(CN2CCc3nn(C(C)C)c(=O)cc3C2)n1`, the Percent Effect is -0.0281%. As to `NC[C@H]1CC[C@H](C(NC(=O)c2ccccn2)c2ccccn2)CC1` (some centres undefined), the Percent Effect came to 1.43%. With `O=C(NCC1CC1)C1CCC2(CCN(C(=O)c3ccccn3)CC2)O1` (centres undefined) the figure was -1.39%; with `CC(C)(C)C(=O)N1CCCC1c1nc(O)cc(-c2ccccn2)n1` (centres undefined), -4.27%; with `CCOc1ccc(N(CC(=O)c2ccccc2)C2=NCCCCC2)cc1`, 1.35%.

For `Cn1c(C2CC2)nc2c1CCN(CC(=O)Nc1nncs1)C2`, the Percent Effect amounted to 7.07%. With `O=C(NCCNc1ncccn1)C1CC(=O)N(CC(F)(F)F)C1` (centres undefined), the Percent Effect is -6.31%. Consider `O=C(N1CCCC1)N1CCN(CC2CC2)c2ncccc2C1`, for which the Percent Effect was 3.25%. With `Cc1noc([C@@H]2CC[C@@H]3[C@@H](CCN3S(=O)(=O)c3cccnc3)O2)n1` the figure was 0.127%; with `Cc1cc(C[S+]([O-])CC(=O)Nc2c(C)cccc2C)no1` (centres undefined), -6.04%; with `CCOC(C)c1nc(CN2CCNCC2)cs1` (centres undefined), -2.26%.

Take `CC(NCc1ccncc1)c1cc(F)ccc1N1CCN(C)CC1` (centres undefined): the Percent Effect worked out at 0.183%. Take `CN(C)C(=O)CNC(=O)Nc1cccc(Cl)c1SC(F)F`: the Percent Effect is 4.9%. Turning to `COc1c(C2CCCN2C(=O)Cc2c(C)noc2C)c(C)nn1C` (centres undefined), the Percent Effect is -3.25%. The same measure for `CCC(C)(NCC(=O)Nc1ccccc1)c1nc(C)cs1` (centres undefined): 1.93%; for `CC(=O)c1cccc(OCCCC(=O)N(C)Cc2ccccn2)c1`: -1.04%. Consider `Cc1ccc(O)c(CNC2CCc3nc(C(C)C)nn3C2)n1` (centres undefined), for which the Percent Effect stood at 2.88%. `c1ncn(Cc2cnc3n2CCN(Cc2ccsc2)CC3)n1`: the Percent Effect was -1.22%. Take `CCc1cc(NCC(O)CN2CCCCC2)n2ncnc2n1` (centres undefined): the Percent Effect came to 8.06%. Turning to `O=C(CC1CN(Cc2ccccc2)CCO1)Nc1ccccc1F` (centres undefined), the Percent Effect is -4.94%. With `COc1ccc(C)cc1C(C)NC(=O)NCCCn1cncn1` (centres undefined) the figure was 2.78%.

Regarding `CCc1nccn1C1CCCN(C(=O)c2cn3cccnc3n2)C1` (centres undefined), the Percent Effect was -1.08%.

Take `Cc1nc(CN2CCC(N(C)Cc3noc(C(C)C)n3)C2)cs1` (centres undefined): the Percent Effect was 8.39%. For the molecule `O=C([C@H]1CCCO1)N1CCc2ncnc(NC3CC3)c2CC1`, the Percent Effect was 2.52%. For `O=C([C@H]1C[C@H]2OCC[C@H]2N(CCc2ccccc2)C1)N1CCCCO1`, the Percent Effect was determined as 0.871%.

`Cn1c(CC2CCS(=O)(=O)C2)nnc1SCCOc1cccc(Cl)c1` (centres undefined): the Percent Effect turned out to be 2.13%. As for `O=S(=O)(NC1=NCN(CCc2cccs2)CN1)c1ccccc1`, the Percent Effect was -3.8%. The same measure for `O=C(NCCc1c[nH]cn1)c1ccc2c(c1)C(=O)N(C1CC1)C2=O`: -1.45%; for `Cc1nc(CN2CCCC2c2c(C)nn(C)c2Cl)no1` (centres undefined): -3.26%; for `NC(=O)C1CCN(C(=O)CCn2ccc3cc(Br)ccc32)CC1`: 0.306%. Regarding `CCc1noc(CN2CCCN(C(N)=O)CC2)n1`, the Percent Effect is -1.28%.
